Data on 21 compounds can be found in PubChem BioAssay (EPA / NIEHS).

By AC50 is commonly meant the midpoint of the concentration-response curve, whichever way the signal moves.

Inconclusive results are not listed. Active and inactive are the calls of the source. How the source made its calls: active means hit-call score of the fitted dose curve at least 0.9, where 1 is the maximum; inactive means score below 0.9.

Read-out in the test: ABC Transporter (ABCB11), ABCB11 (gene 8647)
The experiment in a line: CLD_ABCB11_24hr: CellzDirect (CLD) Gene Expression Assay for ABC Transporter (ABCB11) at 48 hours (AID 2283674). Here is the method: CLD_24hr is a cell-based, multiplexed-readout assay that uses hepatocyte, a human liver primary cell, with measurements taken at 24 hours after chemical dosing in a 96-well plate.CLD_ABCB11_24hr is one of 16 assay component(s) measured or calculated from the CLD_24hr assay. It is designed to make measurements of mRNA induction, a form of inducible reporter, as detected with chemiluminescence signals by Quantitative Nuclease Protection Assay (qNPA) technology.Data from the assay component CLD_ABCB11_24hr was analyzed at the endpoint, CLD_ABCB11_24hr, in the positive analysis fitting direction relative to DMSO as the negative control and baseline of activity. Using a type of inducible reporter, gain-of-signal activity can be used to understand changes in the reporter gene as they relate to the gene ABCB11. Furthermore, this assay endpoint can be referred to as a primary readout. To generalize the intended target to other relatable targets, this assay endpoint is annotated to the transporter intended target family, where subfamily is ABC transporter.
Human hepatocyte cultures were treated daily for two consecutive days with fresh dosing solutions containing appropriate concentrations of the 320 ToxCast chemicals (chemical identities were blinded to CellzDirect and other ToxCast collaborators), vehicle control (0.2% DMSO), and positive control inducers as summarized in Table 1. Due to the large number of treatment groups and chemicals examined, the ToxCast chemicals were divided into two groups (spanning two independent cultures of hepatocytes from separate donor preparations (Hu778: ToxCast plates 1 and 2; Hu776: ToxCast plates 3 and 4). Each preparation of human hepatocyte cultures was treated with respective vehicle control, medium only control, set of six positive controls/reference chemicals for the five hepatic receptor pathways, and a subset of eight of the ToxCast chemicals (indoxacarb, pyrithiobac-sodium, norflurazon, cyhalofop-butyl, methomyl, thiram, acetochlor, and propiconazole). These replicate data, coupled with internal replicates designed within the blinded ToxCast chemical library, provided additional data to evaluate interindividual differences between hepatocyte preparations and their potential impact on chemical profiles.Cell morphology and integrity were evaluated using phase-contrast microscopy as an indicator of hepatocyte cell health (Tyson & Green, 1987). Cultures for each treatment group (i.e., media, vehicle [0.2% DMSO], positive control inducers [multiple concentrations], and the ToxCast chemicals [multiple concentrations]) were observed and cell morphology was assessed relative to vehicle control cultures at each harvest time point (0, 6, 24, or 48 h). […] Images were evaluated at the conclusion of the study to assess changes in cell integrity and account for the effects of chemical exposure on uncharacteristic changes in concentration-dependent gene expression profiles. The results from these determinations of apparent cytotoxicity were annotated (yes/no) alongside the corresponding qNPA data for reference.At the conclusion of each treatment period, hepatocyte cultures (96-well) were washed with 1 volume of HBSS, lysed by addition of 25 ul ArrayPlate lysis buffer (HTG, Tucson, AZ), and 70 ul/well of Denaturation Oil, denatured by incubation at 95C for 10 min, and frozen at approximately -70C until analysis by nuclease protection assay (qNPA) (Roberts et al., 2007). For qNPA analysis, cell lysates were thawed at 50C for approximately 30 min, qNPA probes were added, and samples were incubated at 95C for 10 min to begin the detection process by denaturing the target RNA, dissociating the duplexes and secondary structure hybridization. At the conclusion of the hybridization period, S1 nuclease reagent was added to each sample to digest all nonprotected nucleotides at 50C for 60-90 min. […]
Take `CC[C@H](C)[C@H]1O[C@]2(C=C[C@@H]1C)C[C@@H]1C[C@@H](C/C=C(\C)[C@@H](O[C@H]3C[C@H](OC)[C@@H](O[C@H]4C[C@H](OC)[C@@H](O)[C@H](C)O4)[C@H](C)O3)[C@@H](C)/C=C/C=C3\CO[C@@H]4[C@H](O)C(C)=C[C@@H](C(=O)O1)[C@]34O)O2` (tested in a mixture with another compound): the AC50 is 467 nM (active). In the case of `O=C(NC(=O)c1c(F)cccc1F)Nc1ccc(OC(F)(F)C(F)OC(F)(F)F)c(Cl)c1` (stereo unspecified), the compound was classed as inactive. Turning to `CCOCN(C(=O)CCl)c1c(C)cccc1CC`, the compound was called inactive. As to `Cc1cc(C)nc(NC(=O)NS(=O)(=O)c2ccccc2C(=O)OC2COC2)n1`, the result was inactive. In the case of `CCS(=O)(=O)c1cccnc1S(=O)(=O)NC(=O)Nc1nc(OC)cc(OC)n1`, the call was inactive. For `COC(=O)c1ccccc1S(=O)(=O)NC(=O)N(C)c1nc(C)nc(OC)n1`, the call was inactive. Consider `[2H]C1([2H])[n+]2ccccc2-c2cccc[n+]2C1([2H])[2H]`, for which the result was inactive. Consider `COc1nn(CSP(=S)(OC)OC)c(=O)s1`, for which the compound was called inactive.

For `COC(=O)c1ccccc1S(=O)(=O)NC(=O)Nc1nc(C)nc(OC)n1`, the result was inactive.

On to `Clc1ccccc1-c1nnc(-c2ccccc2Cl)nn1`, for which the compound was classed as inactive. Same read-out and setting: the value for `N#Cc1c(Cl)c(Cl)c(Cl)c(C#N)c1Cl` was “inactive”. On the same count and under the same terms, in the case of `N#CN` it was “inactive”; in that of `O=[N+]([O-])/N=C1\NCCN1Cc1ccc(Cl)nc1`, “inactive”; in that of `O=C1c2ccccc2C(=O)N1SC(Cl)(Cl)Cl`, “inactive”. Consider `CCc1ccc(C(=O)NN(C(=O)c2cc(C)cc(C)c2)C(C)(C)C)cc1`, for which the outcome was inactive. Consider `CCOc1nc(NC)nc(NC(=O)NS(=O)(=O)c2ccccc2C(=O)OC)n1`, for which the call was inactive. Turning to `C#CCN1C(=O)COc2cc(F)c(N3C(=O)C4=C(CCCC4)C3=O)cc21`, the call was inactive. As to `COP(=S)(OC)Oc1ccc([N+](=O)[O-])cc1`, the compound was called inactive.

As to `CNC(=O)/C=C(\C)OP(=O)(OC)OC`, the result was inactive. As for `OCCOc1ccccc1`, the result was inactive.

`O=S1OCC2C(CO1)C1(Cl)C(Cl)=C(Cl)C2(Cl)C1(Cl)Cl` (stereo unspecified): the outcome was inactive.
